Results: PubChem BioAssay AID1159580 (chemical genetic matrix, 2015)
About 2,000 (36%) of roughly 5,500 compounds were called active. Another 18% or so got no clear call; they are omitted. Rule as the data show it: active = normalized growth mostly below about 0.91 (no sharp cut-off); inconclusive = no clear call, values can overlap the other calls; inactive = mostly above about 0.92. This is one part of the list.

Assay: chemical genetic growth profiling, strain panel (AID 1159580);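 also: tested at 20 µM; growth read once vehicle control cultures reached saturation at 30 °C; 1 = growth at the plate median or of vehicle wells; lower values mean less growth of the strain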
Settings: growth OD

Measured: normalized growth

CC(C)c1c(O)c(-c2cc3c(c(C(C)C)c2O)CCC2C(C)(C)CCC[C@]32C)cc2c1CCC1C(C)(C)CCC[C@]21C (some centres not stated)
inactive: S. cerevisiae deletion strains, locus YJR075W, strain HOC1, hits give low values 1.01 | S. cerevisiae deletion strains, locus YKL009W, strain mrt4, hits give low values 1.06 | S. cerevisiae deletion strains, locus YKL068W, hits give low values 1.01 | S. cerevisiae deletion strains, locus YKL085W, strain MDH1 (second series), hits give low values 1.07 | S. cerevisiae deletion strains, locus YKL085W, strain MDH1, hits give low values 1.07 | S. cerevisiae deletion strains, locus YKL160W, strain elf1, hits give low values 0.984 | S. cerevisiae deletion strains, locus YKL190W, strain CNB1, hits give low values 1.01 | S. cerevisiae deletion strains, locus YKR001C, strain vps1, hits give low values 1.03 | S. cerevisiae deletion strains, locus YKR026C, strain gcn3, hits give low values 0.993 | S. cerevisiae deletion strains, locus YKR091W, strain srl3, hits give low values 0.971 | S. cerevisiae deletion strains, locus YLL001W, strain dnm1, hits give low values 1.01 | S. cerevisiae deletion strains, locus YLL026W, hits give low values 0.997 | S. cerevisiae deletion strains, locus YLL041C, strain sdh2, hits give low values 1.02 | S. cerevisiae deletion strains, locus YLR027C, strain aat2, hits give low values 0.983 | S. cerevisiae deletion strains, locus YLR039C, strain RIC1, hits give low values 1.07 | S. cerevisiae deletion strains, locus YLR058C, strain SHM2, hits give low values 1.02 | S. cerevisiae deletion strains, locus YLR102C, strain apc9, hits give low values 1.02 | S. cerevisiae deletion strains, locus YLR113W, strain HOG1, hits give low values 0.996 | S. cerevisiae deletion strains, locus YLR221C, strain rsa3, hits give low values 1.02 | S. cerevisiae deletion strains, locus YLR258W, strain gsy2, hits give low values 0.974 | S. cerevisiae deletion strains, locus YLR262C, strain YPT6 (second series), hits give low values 0.987 | S. cerevisiae deletion strains, locus YLR262C, strain YPT6, hits give low values 1.05 | S. cerevisiae deletion strains, locus YLR268W, strain sec22, hits give low values 1.01 | S. cerevisiae deletion strains, locus YLR320W, strain mms22, hits give low values 1.02 | S. cerevisiae deletion strains, locus YLR330W, strain CHS5, hits give low values 1.01 | S. cerevisiae deletion strains, locus YLR342W, strain FKS1 (second series), hits give low values 1.04 | S. cerevisiae deletion strains, locus YLR342W, strain FKS1, hits give low values 0.99 | S. cerevisiae deletion strains, locus YLR357W, strain rsc2, hits give low values 0.976 | S. cerevisiae deletion strains, locus YLR370C, strain arc18, hits give low values 0.982 | S. cerevisiae deletion strains, locus YLR371W, strain rom2, hits give low values 1.02 | S. cerevisiae deletion strains, locus YLR384C, strain iki3, hits give low values 0.972 | S. cerevisiae deletion strains, locus YLR418C, strain cdc73, hits give low values 1.01 | S. cerevisiae deletion strains, locus YML016C, strain PPZ1, hits give low values 1.02 | S. cerevisiae deletion strains, locus YML032C, strain rad52, hits give low values 1.03 | S. cerevisiae deletion strains, locus YML120C, strain ndi1, hits give low values 1 | S. cerevisiae deletion strains, locus YML124C, strain tub3, hits give low values 1.01 | S. cerevisiae deletion strains, locus YMR058W, strain fet3, hits give low values 0.982 | S. cerevisiae deletion strains, locus YMR078C, strain ctf18, hits give low values 1.01 | S. cerevisiae deletion strains, locus YMR125W, strain sto1, hits give low values 0.968 | S. cerevisiae deletion strains, locus YMR129W, hits give low values 0.98 | S. cerevisiae deletion strains, locus YMR205C, strain PFK2, hits give low values 0.973 | S. cerevisiae deletion strains, locus YMR223W, strain ubp8, hits give low values 1.03 | S. cerevisiae deletion strains, locus YMR231W, strain pep5, hits give low values 1.04 | S. cerevisiae deletion strains, locus YMR263W, strain SAP30, hits give low values 1.02 | S. cerevisiae deletion strains, locus YMR307W, strain GAS1, hits give low values 1.03 | S. cerevisiae deletion strains, locus YNL067W, strain RPL9B, hits give low values 1.02 | S. cerevisiae deletion strains, locus YNL071W, strain lat1, hits give low values 0.995 | S. cerevisiae deletion strains, locus YNL128W, strain TEP1, hits give low values 1.01 | S. cerevisiae deletion strains, locus YNL153C, strain GIM3, hits give low values 0.998 | S. cerevisiae deletion strains, locus YNL183C, strain NPR1, hits give low values 0.946 | S. cerevisiae deletion strains, locus YNL209W, strain ssb2, hits give low values 0.986 | S. cerevisiae deletion strains, locus YNL233W, strain BNI4, hits give low values 0.999 | S. cerevisiae deletion strains, locus YNL248C, strain rpa49, hits give low values 0.953 | S. cerevisiae deletion strains, locus YNL250W, strain rad50, hits give low values 1.02 | S. cerevisiae deletion strains, locus YNL271C, strain bni1, hits give low values 1.03 | S. cerevisiae deletion strains, locus YNL298W, strain CLA4, hits give low values 1.03 | S. cerevisiae deletion strains, locus YNL307C, strain MCK1, hits give low values 1.04 | S. cerevisiae deletion strains, locus YNL322C, strain KRE1 (second series), hits give low values 0.963 | S. cerevisiae deletion strains, locus YNL322C, strain KRE1, hits give low values 1.02 | S. cerevisiae deletion strains, locus YNR049C, strain mso1, hits give low values 0.963 | S. cerevisiae deletion strains, locus YNR052C, strain pop2, hits give low values 1.02 | S. cerevisiae deletion strains, locus YOL006C, strain TOP1, hits give low values 1.06 | S. cerevisiae deletion strains, locus YOL012C, strain htz1 0.995 | S. cerevisiae deletion strains, locus YOL147C, strain pex11, hits give low values 1.01 | S. cerevisiae deletion strains, locus YOR001W, strain rrp6, hits give low values 1.02 | S. cerevisiae deletion strains, locus YOR061W, strain CKA2, hits give low values 1.02 | S. cerevisiae deletion strains, locus YOR069W, strain VPS5, hits give low values 1.01 | S. cerevisiae deletion strains, locus YOR070C, strain gyp1, hits give low values 0.989 | S. cerevisiae deletion strains, locus YOR080W, strain dia2, hits give low values 0.953 | S. cerevisiae deletion strains, locus YOR083W, strain WHI5, hits give low values 0.997 | S. cerevisiae deletion strains, locus YOR106W, strain vam3, hits give low values 0.985 | S. cerevisiae deletion strains, locus YOR136W, strain idh2, hits give low values 1.01 | S. cerevisiae deletion strains, locus YOR144C, strain elg1, hits give low values 1.01 | S. cerevisiae deletion strains, locus YOR184W, strain ser1, hits give low values 1.04 | S. cerevisiae deletion strains, locus YOR231W, strain MKK1, hits give low values 0.958 | S. cerevisiae deletion strains, locus YOR265W, strain rbl2, hits give low values 1 | S. cerevisiae deletion strains, locus YOR270C, strain vph1, hits give low values 1 | S. cerevisiae deletion strains, locus YOR290C, strain snf2, hits give low values 0.957 | S. cerevisiae deletion strains, locus YOR316C, strain cot1, hits give low values 1.02 | S. cerevisiae deletion strains, locus YPL051W, strain arl3, hits give low values 0.999 | S. cerevisiae deletion strains, locus YPL055C, strain LGE1, hits give low values 1.02 | S. cerevisiae deletion strains, locus YPL078C, strain atp4, hits give low values 0.986 | S. cerevisiae deletion strains, locus YPL106C, strain sse1, hits give low values 0.948 | S. cerevisiae deletion strains, locus YPL240C, strain hsp82, hits give low values 0.996 | S. cerevisiae deletion strains, locus YPL241C, strain CIN2, hits give low values 1.02 | S. cerevisiae deletion strains, locus YPL256C, strain CLN2, hits give low values 0.949 | S. cerevisiae deletion strains, locus YPR119W, strain clb2, hits give low values 1.01 | S. cerevisiae deletion strains, locus YPR141C, strain kar3, hits give low values 1.02 | S. cerevisiae deletion strains, locus YPR163C, strain tif3, hits give low values 1.01 | S. cerevisiae deletion strains, locus YPR167C, strain met16, hits give low values 1.02 | S. cerevisiae deletion strains, strain wtn01, hits give low values 1.02 | S. cerevisiae strains, strain wild type, hits give low values 1.02
